Each structure is given as a SMILES string. The whole screen tested about 400,000 compounds, of which about 2,100 (0.53%) were called active. Inconclusive results (about 14%) are left out. No rule for the calls is given here. The entries come from a sample that favours actives as a whole.

In this assay the target is Ataxin-2 (Homo sapiens) (UniProt Q99700). In words: qHTS for Inhibitors of ATXN expression. The class given is functional. (In general: qHTS replaces the single test concentration by a dilution series.)
Chain of Ataxin-2 (Homo sapiens) (Q99700 whole entry): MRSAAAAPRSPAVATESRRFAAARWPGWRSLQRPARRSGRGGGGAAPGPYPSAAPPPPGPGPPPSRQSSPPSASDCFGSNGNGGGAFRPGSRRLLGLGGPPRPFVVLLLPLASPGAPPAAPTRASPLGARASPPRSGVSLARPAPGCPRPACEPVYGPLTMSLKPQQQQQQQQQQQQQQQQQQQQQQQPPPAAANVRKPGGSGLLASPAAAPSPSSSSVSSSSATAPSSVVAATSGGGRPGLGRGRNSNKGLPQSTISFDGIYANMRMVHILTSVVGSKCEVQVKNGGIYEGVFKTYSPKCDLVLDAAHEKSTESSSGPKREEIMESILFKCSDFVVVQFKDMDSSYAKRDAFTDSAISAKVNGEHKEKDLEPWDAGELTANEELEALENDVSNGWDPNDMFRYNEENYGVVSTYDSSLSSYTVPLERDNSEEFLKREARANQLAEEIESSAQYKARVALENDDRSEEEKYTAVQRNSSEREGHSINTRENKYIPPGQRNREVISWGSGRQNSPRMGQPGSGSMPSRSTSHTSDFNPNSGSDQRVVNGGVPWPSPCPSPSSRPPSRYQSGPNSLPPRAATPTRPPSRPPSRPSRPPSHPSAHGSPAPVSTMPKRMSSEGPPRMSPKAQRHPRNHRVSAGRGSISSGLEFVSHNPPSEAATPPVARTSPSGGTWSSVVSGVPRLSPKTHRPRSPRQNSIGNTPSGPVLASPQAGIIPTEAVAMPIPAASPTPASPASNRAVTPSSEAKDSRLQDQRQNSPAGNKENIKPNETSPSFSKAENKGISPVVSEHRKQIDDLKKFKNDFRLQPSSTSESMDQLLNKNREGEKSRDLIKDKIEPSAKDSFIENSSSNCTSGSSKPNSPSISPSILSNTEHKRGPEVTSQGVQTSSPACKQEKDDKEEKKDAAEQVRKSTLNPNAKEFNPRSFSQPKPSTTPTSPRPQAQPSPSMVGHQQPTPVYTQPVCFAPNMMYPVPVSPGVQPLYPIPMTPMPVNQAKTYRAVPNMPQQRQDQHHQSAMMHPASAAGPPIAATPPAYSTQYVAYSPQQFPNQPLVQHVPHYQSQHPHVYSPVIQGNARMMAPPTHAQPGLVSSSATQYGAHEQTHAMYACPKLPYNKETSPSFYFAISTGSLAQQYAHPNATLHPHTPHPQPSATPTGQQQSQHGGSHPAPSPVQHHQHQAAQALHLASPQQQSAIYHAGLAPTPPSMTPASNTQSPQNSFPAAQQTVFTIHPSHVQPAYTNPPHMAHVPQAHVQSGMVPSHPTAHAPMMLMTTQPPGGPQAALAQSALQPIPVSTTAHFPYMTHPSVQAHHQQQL
For the compound `Cc1ccn2c(NCc3ccccc3)c(-c3cccs3)nc2c1`, the Potency entry is “inactive”.

`Cc1nc2c(o1)C(=O)c1ccccc1C2=Nc1ccccc1`: the Potency is 31.6 µM (active).

As to `CCC1CCCCN1C(=O)c1ccc(OC2CCN(C(=O)COC)CC2)cc1` (centres undefined), the Potency entry is “inactive”.

Turning to `C/C(=N\OCC(=O)Nc1ccccc1C(=O)O)c1cccs1`, the Potency result was “inactive”.

For `CC(=O)c1sc2nc(-c3ccc(C)cc3)c3c(c2c1N)CCCC3`, the Potency entry is “inactive”.

In the case of `COC(=O)c1ccc(CSc2cc(C)c3cccc(C)c3n2)o1`, the Potency entry is “inactive”.

On to `Cc1csc(NC(=O)C2CCN(C(=O)c3ccccc3C)CC2)n1`, for which the Potency entry is “inactive”.

On to `COc1ccc(OCC(O)CNC(=O)c2c(-c3ccccc3)noc2C)cc1` (centres undefined), for which the Potency result is “inactive”.

Take `COc1ccc(OC)c(NC(=O)CSc2c3c(nc4ccccc24)CCCC3)c1`: the Potency is 39.8 µM (active).

`COc1ccc(C(=O)Nc2ccc(OCC(=O)N3CCOCC3)cc2)c(OC)c1OC`: the Potency result was “inactive”.

With `COc1ccc(C(C)=O)cc1CSc1nc2ccccc2c(=O)n1-c1ccccc1`, the Potency was 35.5 µM (active).

For the compound `Cc1ccc(CNC(=O)Cn2ncn3cccc3c2=O)cc1`, the Potency entry was “inactive”.

Consider `O=C1OCCN1C(=O)[C@H]1[C@H](c2ccccc2)C(c2ccc(F)cc2)=NN1c1ccccc1`, for which the Potency result was “inactive”.

In the case of `O=C(c1ccc(F)cc1)C(CN1CCOCC1)c1ccccc1` (centres undefined), the Potency was 25.1 µM (active).

For `Cc1ccc(-c2ncns2)cc1`, the Potency result is “inactive”.

As to `Cc1c(C)c(C)c(S(=O)(=O)N2CCNCC2)c(C)c1C`, the Potency result was “inactive”.

As for `CC(C)(C)c1ccccc1NC(=O)c1cnn2c(C(F)F)cc(-c3ccccc3)nc12`, the Potency result was “inactive”.

`CCN(CC)c1ccc(/C=N/NC(=S)NCc2ccc(OC)cc2)cc1`: the Potency result is “inactive”.

Consider `c1ccc(N2N=C(c3cccs3)CC2c2ccco2)cc1` (centres undefined), for which the Potency result is “inactive”.

`CCCn1c(=N)c(C(=O)NCC2CCCO2)cc2c(=O)n3cccc(C)c3nc21` (centres undefined): the Potency result is “inactive”.

Turning to `COC(=O)c1cc(=O)n(Cc2ccco2)/c(=N/c2ccc(F)c(Cl)c2)s1`, the Potency was 3.16 µM (active).

With `C=CCSc1nc2ccccc2n2cnnc12`, the Potency was 39.8 µM (active).

Take `CCN(CC)C(=O)c1cccc(-c2csc(C(C)(O)c3cccc(OC)c3)n2)c1` (centres undefined): the Potency is 35.5 µM (active).

On to `COc1cc(/C=C/C(=O)O)ccc1OS(=O)(=O)c1cc(C)ccc1C`, for which the Potency result was “inactive”.

Turning to `Cc1cc(Cl)n2c(nc3ccccc32)c1C#N`, the Potency result is “inactive”.

Turning to `CCC(C)c1ccc(S(=O)(=O)N2CCN(C(C)CC(=O)O)CC2)cc1` (centres undefined), the Potency result is “inactive”.

Consider `CCOC(=O)CNC(=O)Cn1cnc2c(cnn2-c2ccc(C)cc2)c1=O`, for which the Potency result was “inactive”.

For the compound `Nc1nc(-c2sc3nc4c(cc3c2N)CCCC4)nc(N2CCOCC2)n1`, the Potency entry was “inactive”.

Turning to `CCCc1cc(=O)oc2c(CN3CCCC3)c(O)c(Cl)cc12`, the Potency entry was “inactive”.

Turning to `CN(Cc1cccs1)c1nc(-c2cccnc2)nc2ccccc12`, the Potency entry is “inactive”.

As for `CC1(S(=O)(=O)O)CC(=O)c2ccccc2C1=O` (centres undefined), the Potency result is “inactive”.

For the compound `C=CCNc1nnc(SC2CC(=O)N(c3ccc(OC)cc3)C2=O)s1` (centres undefined), the Potency is 39.8 µM (active).

`Oc1cccc2ccc(Nc3ccccn3)nc12`: the Potency is 39.8 µM (active).

For `CCSc1nnc2nc3c(c(O)n12)C1(CCCC1)Cc1ccccc1-3`, the Potency result was “inactive”.

As for `CCC1CCCCN1S(=O)(=O)c1ccc(C(=O)Nc2sc3c(c2C(=O)NC)CCC3)cc1` (centres undefined), the Potency result was “inactive”.

For `O=C1/C(=C/c2ccco2)Oc2c1ccc(O)c2CN1CCCCC1`, the Potency entry is “inactive”.

`COc1ccc(C2C=C(c3ccccc3)Nc3nc(NS(=O)(=O)c4ccc(C)cc4)nn32)cc1` (centres undefined): the Potency entry is “inactive”.

As for `COC(=O)c1ccc(NC(=O)c2cccc(C)c2)cc1`, the Potency result was “inactive”.

`CC1=NOC(=O)/C1=C\c1ccc(-c2ccc(Cl)cc2Cl)o1`: the Potency is 35.5 µM (active).

With `COc1ccc(-n2sc3ccccc3c2=O)cc1`, the Potency is 22.4 µM (active).

Turning to `O=S(=O)(NCCc1cccs1)c1ccc(Br)cc1`, the Potency result is “inactive”.

`COc1ccc([C@H]2C[C@H](O)[C@@H](n3cc(COC(=O)c4ccccc4)nn3)CN2CC2CCCCC2)cc1`: the Potency was 35.5 µM (active).

`COCCCN=C(S)NCCNc1nc2c(C)c(C)ccc2cc1C#N`: the Potency entry is “inactive”.

In the case of `CCCc1cc(=O)oc2c3c(ccc12)OCN(Cc1ccccc1OC)C3`, the Potency result was “inactive”.

As to `O=C1OCCN=C1/C=C(\O)c1ccc(Cl)cc1`, the Potency result was “inactive”.

`O=C1c2cccnc2C(=O)N1Cc1ccc(F)cc1S(=O)(=O)NCc1ccco1`: the Potency result was “inactive”.

Consider `CCOc1cc(NC(=O)c2cccs2)c(OCC)cc1NC(=O)c1ccccn1`, for which the Potency result is “inactive”.

Take `Cc1onc(-c2ccccc2)c1C(=O)OCCOc1ccccc1F`: the Potency entry is “inactive”.

Take `CCCCCCc1cc2cc(-c3nnc(-c4ccccc4O)o3)c(=O)oc2cc1O`: the Potency entry was “inactive”.

Consider `CCOC(=O)N1CCN(S(=O)(=O)c2c(C)nc3scc(C)n3c2=O)CC1`, for which the Potency entry was “inactive”.

For `CC(=O)C1=CCC(c2ccc(Br)cc2)N(S(=O)(=O)c2ccc(C)cc2)C1` (centres undefined), the Potency was 20 µM (active).

For `O=C1C2CC(O)CN2C(=S)N1Cc1ccccc1` (centres undefined), the Potency result is “inactive”.

As to `N#C/C(=C\c1ccncc1)c1nc2c(s1)CCCC2`, the Potency entry was “inactive”.

Consider `c1ccc(C2CC(c3cccs3)=NN2c2ccccc2)cc1` (centres undefined), for which the Potency result is “inactive”.

`COc1cc(/C=C/C(=O)c2ccc(C)cc2)ccc1OCC#N`: the Potency is 39.8 µM (active).

`Oc1ccc(Cl)cc1/C=N/c1ccc2c3c(cccc13)CC2`: the Potency result is “inactive”.

Regarding `COc1ccc(S(=O)(=O)N2CCOCC2)cc1NC(=O)COC(=O)c1oc2ccccc2c1C`, the Potency result was “inactive”.

`O=C(Oc1cccc2cccnc12)c1cccc(N2C(=O)C3C4CCC(C4)C3C2=O)c1` (centres undefined): the Potency result was “inactive”.

With `CCCCCCCN(C(=O)CCl)c1cccc(C)c1`, the Potency was 14.1 µM (active).

In the case of `Cn1cnc([N+](=O)[O-])c1S(=O)(=O)Oc1ccccc1`, the Potency is 28.2 µM (active).

With `O=C(Nc1cc2c(=O)n(-c3ccc(Oc4ccccc4)cc3)ccc2oc1=O)c1ccccc1`, the Potency entry was “inactive”.

Regarding `COc1ccc(C[C@H]2CN3C(=NC[C@@H]3Cc3ccc(O)cc3)N2CCNC(=O)c2ccc(C)c(Br)c2)cc1`, the Potency was 39.8 µM (active).

For `COc1ccc(CC(=O)Nc2cc(C)ccn2)cc1OC`, the Potency entry is “inactive”.

Consider `O=C(OCC(=O)N1CCCC1=O)C1CCN(S(=O)(=O)c2ccc(Cl)c(C(F)(F)F)c2)CC1`, for which the Potency result is “inactive”.

For the compound `CC(O)C(/N=C/C1=C(O)OC(C)(C)OC1=O)C(=O)O` (centres undefined), the Potency entry is “inactive”.

As for `N#C/C(=C\Nc1ccc2c[nH]nc2c1)c1nc(-c2ccc(Cl)cc2)cs1`, the Potency result is “inactive”.

Regarding `CC(NS(=O)(=O)c1ccc(Cl)c(Cl)c1)C(=O)OCC(=O)Nc1ccc2c(c1)OCO2` (centres undefined), the Potency result is “inactive”.

Turning to `Cc1ccc(C(C)C)c(OCC(=O)Nc2ccc3c(c2)nc(CCN2CCCCC2)n3C)c1`, the Potency is 39.8 µM (active).

Turning to `CC(C)(C)NC(=O)NCc1cccnc1`, the Potency entry is “inactive”.

For the origin of these results see ChEMBL document CHEMBL1201862, “PubChem BioAssay data set” (2004).
